Results reported in PubChem BioAssay (NCI).
This is part of a sample that, as a whole, favours compounds with a hit. Of some 79,000 tested, about 15% had one in any assay. Unmarked numbers belong to inactive results. Activity calls are given as the source filed them. Cut-off read from the data, not from the text of the source: active = growth inhibition above about 70%; inactive = the rest.

Assays:
[1] = NCI Yeast Anticancer Drug Screen. Data for the mec2-1 strain (AID 157); settings: S. cerevisiae mec2-1 strain, at 50.0 µM, stronger effect = higher value
How it was run: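 Vehicle-treated cultures served as reference for growth inhibition of compound-exposed mec2-1 yeast.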

[2] = NCI Yeast Anticancer Drug Screen. Data for the sgs1 mgt1 strain (AID 161);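 note: 0% = growth of cultures given vehicle only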; settings: S. cerevisiae sgs1 mgt1 strain, at 50.0 µM, stronger effect = higher value
How it was run: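 Inhibition of yeast growth, normalised to vehicle-treated controls, is reported for a strain bearing genetic alterations in DNA damage repair.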

[3] = NCI Yeast Anticancer Drug Screen. Data for the cln2 rad14 strain (AID 165);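 note: 0% = growth equal to vehicle treated cultures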; settings: S. cerevisiae cln2 rad14 strain, at 50.0 µM, stronger effect = higher value
How it was run: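 Each compound was tested on cln2 rad14 yeast. Inhibition of growth was calculated against vehicle-exposed controls.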

[4] = NCI Yeast Anticancer Drug Screen. Data for the bub3 strain (AID 167); settings: S. cerevisiae bub3 mutant strain, at 50.0 µM, stronger effect = higher value
How it was run: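 Growth of a checkpoint-deficient yeast mutant is measured after compound exposure. Values represent inhibition relative to vehicle.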

[5] = NCI Yeast Anticancer Drug Screen. Data for the mlh1 rad18 strain (AID 175); settings: S. cerevisiae mlh1 rad18 strain growth inhibition; at 50.0 µM; stronger effect = higher value
How it was run: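 Vehicle-treated cultures served as the reference for growth inhibition in a yeast strain carrying DNA damage repair alterations exposed to each compound.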

| Compound | growth inhibition [1] | growth inhibition [2] | growth inhibition [3] | growth inhibition [4] | growth inhibition [5] |
| --- | --- | --- | --- | --- | --- |
| CCC(CO)Nc1nc2c(Cl)cc(Cl)cc2c2ccccc12 (stereo not given) | 1.55% | 18.4% | -12.3% | 12% | 41.2% |
| C/C(CC(=O)Nc1ccc(Cl)cc1)=N\NC(N)=S | -4.65% | 9.6% | 20.4% | -3.75% | -0.6% |
| Nc1nnc2nc(CC(=O)c3ccc(F)cc3)c(CC(=O)c3ccc(F)cc3)nn12 | 30.3% | 6.6% | -2.7% | 1.2% | 6.7% |
| Cc1ccc(C)c(NC(=O)Oc2ccc(Cl)cc2Cc2ccccc2)c1 | -3.5% | 0.05% | 11.8% | 8.2% | 7.1% |
| O=C1C2=C(Nc3cc(Cl)ccc3N2)OC1c1c[nH]c2ccc(COc3ccccc3)cc12 (stereo not given) | 6.6% | -1.55% | 30.4% | -15% | -4.1% |
| O=C(CCCN1CCC(Nc2ccccc2)(c2nnnn2C2CCCCC2)CC1)c1ccc(F)cc1 | -16.2% | 0.3% | 11.1% | 1.25% | 7.15% |
| Cc1ccc(S(=O)(=O)OCCN(CCO)c2cn(C(c3ccccc3)(c3ccccc3)c3ccccc3)c(=O)n(C(c3ccccc3)(c3ccccc3)c3ccccc3)c2=O)cc1 | 17.8% | 3.7% | -6.8% | -4.3% | 24.3% |
| CCOC(=O)CCC(NC(=O)c1ccc([N+](=O)[O-])cc1)C(=O)OCC (stereo not given) | -32.3% | -7.3% | -86.5% | 7.7% | 26.1% |
| COc1ccc(Cc2ccc(OC)c3ccccc23)c2ccccc12 | -2.45% | 4.3% | -30.9% | 15.2% | -5.25% |
| CN1CN(C(=O)N2CN(C)C(=O)N(C)C2)CN(C)C1=O | -13.6% | -23.6% | 3.45% | -14.2% | -37.4% |
| C(/C=C/c1ccccc1)=Nc1ccc2c(c1)Cc1ccccc1-2 | -0.35% | -25.8% | -27.9% | -15.8% | 9.9% |
| O=c1[nH]c2ccccc2nc1/C=C(\O)c1ccc([N+](=O)[O-])cc1 | -10.6% | -21.6% | 25.7% | -22.4% | 1.6% |
| Nc1ccc(O)c(C(=O)O)c1 | 11.2% | 11.2% | 0.8% | 1.35% | 26.6% |
| CCN(CC)/[N+]([O-])=N/O | -14.8% | -2.35% | -0.6% | 15.8% | 16.1% |
| CN(Cc1ccccc1)C(=O)c1ccc(C(=O)N(C)Cc2ccccc2)cc1 | -1.65% | 19.4% | -3.95% | 35.1% | 40.2% |
| O=C(Nc1ccc(NC(=O)OCc2ccccc2)c(Cl)c1)OCc1ccccc1 | 11.3% | 6.85% | -26.6% | 6.3% | 3% |
| O=c1nc(NCC23CC4CC(CC(C4)C2)C3)ccn1C1OC(CO)C(O)C1O (stereo not given) | -0.95% | -8.1% | 16.6% | -4.95% | -6.5% |
| CC(=O)SCC(C)CCl (stereo not given) | -47.6% | -30.9% | -3.15% | -17.7% | -25.4% |
| CC(=O)N1Cc2ncnc(N)c2C1 | -8.9% | -20.7% | -10.6% | -2.35% | -10.4% |

| Compound | growth inhibition [1] | growth inhibition [2] | growth inhibition [3] | growth inhibition [4] | growth inhibition [5] |
| --- | --- | --- | --- | --- | --- |
| Nc1nc(N)nc(SCC(=O)O)n1 | -23.2% | 2% | 3.15% | -2.05% | 14.9% |
| CC(C)(C)OC(=O)N1CCc2c(n(C/C=C/c3ccccc3)[nH]c2=O)C1 | -14.3% | -4.85% | -0.3% | 1.55% | -19.4% |
| CC(=O)NC1(C)C(C)C2CC1C(C)C2(C)C (stereo not given) | -13.8% | -44% | -0.55% | -30.6% | -34.6% |
| CCOP(=O)(OCC)/C(C#N)=C/c1c(C)[nH]c2ccccc12 | -10.8% | 18.6% | 13.4% | -7.45% | 25.7% |
| C[S+](C)N(c1ccccc1)C(C)(C)C | -8.2% | -0.45% | -17.4% | -22.7% | -6.1% |
| Cc1ccccc1C=O | -32.6% | 5.15% | -3.35% | -0.2% | -0.85% |
| CCCCOC1NC(=O)NC(=O)C1(F)C(=O)OCC (stereo not given) | -9.75% | 5.45% | 9.4% | -9.55% | -0.85% |
| CCCCCCCCCCCCCCCCCCCCCCCCC(O)C(=O)O (stereo not given) (tested in a mixture with another compound) | -31.4% | -2.4% | -23.2% | 7.7% | -0.45% |
| Cc1ccc([N+](=O)[O-])cc1NC(=O)Oc1cc(=O)oc2ccccc12 | 6.8% | -6.9% | -18.1% | 1.7% | -0.75% |
| C1=NC(c2ccccc2)=CN(C2CCCCC2)C1(c1ccccc1)C1CCCCC1 (stereo not given) | 96.5% (active) | 97.2% (active) | 94.6% (active) | 95.7% (active) | 96.5% (active) |
| Cc1ccc2[nH]c(=S)n(CCc3ccccc3)c(=O)c2c1 | -23% | 29.9% | 6.85% | 10.4% | 13.7% |
| CC(C)CC(=O)c1ccccn1 | -30.9% | -16.1% | 7.95% | -19% | -0.35% |
| c1ccc(CC[n+]2ccncc2)cc1 | 6.8% | -8.4% | -10.2% | 7.15% | -17.3% |
| CC(=O)NCC(OC(C)=O)c1ccc2c(c1)[nH]c1ccccc12 (stereo not given) | -6.5% | -3.3% | 10.1% | 11.2% | 31.2% |
| CCCCCCCCCCCCCCCCC[CH2][Sn]([Cl])([CH2]CCCCCCCCCCCCCCCCC)[CH2]CCCCCCCCCCCCCCCCC | -1.2% | -16.7% | -2.55% | -2.1% | -13.7% |
| CN(C)c1ccc(/C=C(\C#N)c2ccccc2Br)cc1 | -10.5% | 15.7% | -28.2% | 29.6% | 3.95% |
| O=C1NNC2(C(=O)N1)c1ccccc1-c1ccccc12 | -19.5% | 28.1% | 24.9% | 1.65% | 15.2% |
| CC(=O)Nc1ccccc1NOC(=O)c1ccccc1NC(C)=O | -8.9% | 4.45% | 32.7% | 25.1% | 18.1% |
| O=[N+]([O-])c1ccc2c(c1)Cc1cc([N+](=O)[O-])ccc1-2 | -64.5% | -25.4% | -181% | -54.1% | 51.2% |
